Records with an inconclusive call do not appear. Entries that show only a call come without a potency. Calls of active or inactive are those of the source. The call rests on the fitted dose curve; in most records, active means well fitted curve in the direction sought with a large enough effect in the repeat runs; inconclusive means weak or mixed curves; inactive means no such curve, though single readings can be large; an effect the other way counts as inactive or inconclusive.
Target: Cytochrome P450 2C9 (Homo sapiens) (UniProt P11712)
Assay: Cytochrome P450 Family 2 Subfamily C Member 9 (CYP2C9) small molecule antagonists: luciferase reporter qHTS assay (AID 1671198)
Conditions: P450-Glo CYP2C9 enzyme assay, luciferin luminescence; series mostly up to 115 µM
In short: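 CYP2C9 activity was measured with a P450-Glo proluciferin substrate. Enzyme–substrate mix was held with compound for 10 min at room temperature, then NADPH regeneration solution was added for 1 h at 37C. Luciferin product was read as luminescence.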
Further: nearly all actives have a fitted effect of over 50% in size.
Potency means the concentration at half of the fitted maximal effect.

Sequence of Cytochrome P450 2C9 (Homo sapiens) (P11712 whole entry, looked up): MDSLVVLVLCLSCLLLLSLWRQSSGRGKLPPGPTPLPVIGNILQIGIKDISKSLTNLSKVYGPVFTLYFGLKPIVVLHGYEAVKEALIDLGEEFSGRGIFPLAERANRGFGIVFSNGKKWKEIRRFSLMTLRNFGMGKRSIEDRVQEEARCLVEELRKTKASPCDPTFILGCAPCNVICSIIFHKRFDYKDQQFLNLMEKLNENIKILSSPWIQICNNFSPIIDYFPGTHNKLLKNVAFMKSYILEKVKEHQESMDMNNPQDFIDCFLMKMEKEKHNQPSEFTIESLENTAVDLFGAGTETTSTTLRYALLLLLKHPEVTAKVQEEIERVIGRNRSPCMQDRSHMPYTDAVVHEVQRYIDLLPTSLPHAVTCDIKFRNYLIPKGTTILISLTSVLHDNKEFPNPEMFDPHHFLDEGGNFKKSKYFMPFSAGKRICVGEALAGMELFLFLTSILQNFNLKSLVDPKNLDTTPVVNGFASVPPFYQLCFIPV

Row | SMILES | Potency
1 | COc1ccc(OC)c(OC)c1 | 22.4 µM (active)
2 | C=CCCCCCC | inactive
3 | OC(CCN1CCCCC1)(c1ccccc1)C1CCCCC1 (centres undefined) | inactive
4 | CNS(=O)(=O)Cc1ccc2[nH]cc(CCN(C)C)c2c1 | inactive
5 | CC1CCc2cc(F)cc3c(=O)c(C(=O)O)cn1c23 (centres undefined) | inactive
6 | CC(C)CCCCCCOC(=O)c1ccc(C(=O)OCCCCCCC(C)C)c(C(=O)OCCCCCCC(C)C)c1 | 71 µM (active)
7 | Nc1nc(CC(=O)O)cs1 | inactive
8 | O=c1c2ccccc2nnn1CCl | 71 µM (active)
9 | CCC(C)N(C)C(=O)c1cc2ccccc2c(-c2ccccc2Cl)n1 (centres undefined) | 20.5 µM (active)

Target: Cytochrome P450 1A2 (Homo sapiens) (UniProt P05177)
Assay: Cytochrome P450 Family 1 Subfamily A Member 2 (CYP1A2) small molecule antagonists: luciferase reporter qHTS assay (AID 1671199)
Conditions: P450-Glo CYP1A2 enzyme, luciferin luminescence, 1 h; series mostly up to 115 µM
In short: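 Quantitative high-throughput format using the P450-Glo CYP1A2 system. Reaction initiated by NADPH regeneration solution, 1 h at room temperature, then stopped with detection reagent; luminescence measured 20 min later.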

Sequence of Cytochrome P450 1A2 (Homo sapiens) (P05177 whole entry, looked up): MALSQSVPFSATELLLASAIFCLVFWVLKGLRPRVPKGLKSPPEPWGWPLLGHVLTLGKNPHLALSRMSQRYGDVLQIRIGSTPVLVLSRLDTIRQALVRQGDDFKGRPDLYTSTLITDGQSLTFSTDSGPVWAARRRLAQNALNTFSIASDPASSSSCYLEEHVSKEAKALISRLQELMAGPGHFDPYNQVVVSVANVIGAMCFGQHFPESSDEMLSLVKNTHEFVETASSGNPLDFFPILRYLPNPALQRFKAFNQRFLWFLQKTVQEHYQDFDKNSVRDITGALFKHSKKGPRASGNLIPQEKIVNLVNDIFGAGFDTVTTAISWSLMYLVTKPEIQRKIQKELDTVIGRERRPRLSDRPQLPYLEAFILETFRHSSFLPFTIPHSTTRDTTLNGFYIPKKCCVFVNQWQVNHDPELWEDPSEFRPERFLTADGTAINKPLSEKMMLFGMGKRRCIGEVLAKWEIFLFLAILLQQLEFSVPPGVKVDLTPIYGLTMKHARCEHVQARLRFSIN

Row | SMILES | Potency
10 | COc1ccc(OC)c(OC)c1 | 39.9 µM (active)
11 | C=CCCCCCC | inactive
12 | O=C(Cl)c1c(Cl)cccc1Cl | inactive
13 | O=C1Nc2cc(Cl)ccc2Oc2ccccc21 | 1.95 µM (active)
14 | OC(CCN1CCCCC1)(c1ccccc1)C1CCCCC1 (centres undefined) | inactive
15 | CC(=O)[C@@]1(O)CC[C@H]2[C@@H]3C[C@H](C)C4=CC(=O)CC[C@]4(C)[C@H]3CC[C@@]21C | inactive
16 | CNS(=O)(=O)Cc1ccc2[nH]cc(CCN(C)C)c2c1 | inactive
17 | O=C1c2cccc(O)c2C(=O)c2c(O)cc(CO)cc21 | 8.94 µM (active)
18 | CC(CN)CCCN (centres undefined) | inactive
19 | CC(C)(C)c1cc(CCC(=O)OCC(COC(=O)CCc2cc(C(C)(C)C)c(O)c(C(C)(C)C)c2)(COC(=O)CCc2cc(C(C)(C)C)c(O)c(C(C)(C)C)c2)COC(=O)CCc2cc(C(C)(C)C)c(O)c(C(C)(C)C)c2)cc(C(C)(C)C)c1O | 6.75 µM (active)
20 | CC1CCc2cc(F)cc3c(=O)c(C(=O)O)cn1c23 (centres undefined) | inactive
21 | Cc1cccc(Oc2ccccc2)c1 | 34.7 µM (active)
22 | CC(C)CCCCCCOC(=O)c1ccc(C(=O)OCCCCCCC(C)C)c(C(=O)OCCCCCCC(C)C)c1 | inactive
23 | CC(C)CCCC(C)CCO (centres undefined) | inactive
24 | CCCC(C)C | 63.9 µM (active)
25 | Nc1nc(CC(=O)O)cs1 | inactive
26 | O=C=NC1CCC(CC2CCC(N=C=O)CC2)CC1 (centres undefined) | 44.8 µM (active)
27 | CCCCC(CC)(CO)CO | inactive
28 | CC(=O)N(CC(=O)N(C)C)c1ccccc1 | inactive
29 | CCCCOC(=O)/C=C\C(=O)OCCCC | 7.34 µM (active)
30 | O=c1c2ccccc2nnn1CCl | inactive
31 | CCC(C)N(C)C(=O)c1cc2ccccc2c(-c2ccccc2Cl)n1 (centres undefined) | inactive
32 | CCOc1ccc(NC(=O)CC(C)=O)cc1 | 31.7 µM (active)
33 | CCCCCCCCN(C)C | inactive
34 | COC(Cc1ccccc1)OC | inactive
35 | CC(=O)OCCc1ccccc1 | inactive
36 | Cc1ccccc1N=Nc1ccc(N=Nc2c(O)ccc3ccccc23)c(C)c1 | 13.8 µM (active)
37 | COc1ccc(C(C)=O)cc1 | 29.1 µM (active)
38 | CCN(CC)C(C)CN1c2ccccc2Sc2ccccc21 (centres undefined) | 7.76 µM (active)
39 | C=C(C)C(=O)OCCN(C)C | inactive

Target: Voltage-gated inwardly rectifying potassium channel KCNH2 (Homo sapiens) (UniProt Q12809)
Assay: Human Ether-a-go-go-Related Gene (hERG) channel small molecule antagonists: fluorescence cell-based qHTS assay (AID 1671200)
Conditions: hERG-U2OS cells, FluxOR thallium flux fluorescence; series mostly up to 76.8 µM
In short: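 Thallium served as the potassium surrogate; its influx into dye-loaded U2OS cells carrying the channel was measured by fluorescence over 2 min.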

Sequence of Voltage-gated inwardly rectifying potassium channel KCNH2 (Homo sapiens) (Q12809 whole entry, looked up): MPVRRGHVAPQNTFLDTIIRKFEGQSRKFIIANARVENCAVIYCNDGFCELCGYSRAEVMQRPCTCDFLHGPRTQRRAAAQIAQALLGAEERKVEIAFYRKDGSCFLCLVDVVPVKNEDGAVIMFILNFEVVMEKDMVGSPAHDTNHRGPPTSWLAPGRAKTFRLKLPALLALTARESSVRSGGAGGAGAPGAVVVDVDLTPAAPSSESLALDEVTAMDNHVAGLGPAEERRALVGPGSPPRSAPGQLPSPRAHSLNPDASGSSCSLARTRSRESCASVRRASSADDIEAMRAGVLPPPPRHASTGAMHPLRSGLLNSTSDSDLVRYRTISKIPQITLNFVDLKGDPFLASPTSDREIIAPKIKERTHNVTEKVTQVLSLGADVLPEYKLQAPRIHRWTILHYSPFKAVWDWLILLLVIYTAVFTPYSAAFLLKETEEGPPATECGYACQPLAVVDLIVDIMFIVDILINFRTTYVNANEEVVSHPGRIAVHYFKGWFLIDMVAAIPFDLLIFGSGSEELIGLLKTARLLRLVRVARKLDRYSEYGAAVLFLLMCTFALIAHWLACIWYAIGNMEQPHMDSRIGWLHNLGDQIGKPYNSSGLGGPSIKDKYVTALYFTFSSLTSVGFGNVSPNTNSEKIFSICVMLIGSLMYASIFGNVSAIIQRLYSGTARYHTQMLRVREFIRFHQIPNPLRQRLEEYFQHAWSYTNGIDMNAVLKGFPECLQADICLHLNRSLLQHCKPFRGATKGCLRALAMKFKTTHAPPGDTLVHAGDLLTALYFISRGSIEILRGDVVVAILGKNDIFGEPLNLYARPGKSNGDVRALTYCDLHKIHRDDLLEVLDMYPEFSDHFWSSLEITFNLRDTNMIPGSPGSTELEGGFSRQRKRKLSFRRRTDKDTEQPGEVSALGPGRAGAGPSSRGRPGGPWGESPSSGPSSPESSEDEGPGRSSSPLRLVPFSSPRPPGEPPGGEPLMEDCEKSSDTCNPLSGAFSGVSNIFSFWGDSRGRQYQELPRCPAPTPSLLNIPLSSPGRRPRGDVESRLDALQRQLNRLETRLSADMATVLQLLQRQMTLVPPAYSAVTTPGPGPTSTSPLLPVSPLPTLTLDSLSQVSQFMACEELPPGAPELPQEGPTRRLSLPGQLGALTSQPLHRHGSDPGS

Row | SMILES | Potency
40 | COc1ccc(OC)c(OC)c1 | inactive
41 | C=CCCCCCC | inactive
42 | O=C(Cl)c1c(Cl)cccc1Cl | inactive
43 | O=C1Nc2cc(Cl)ccc2Oc2ccccc21 | inactive
44 | CC(=O)[C@@]1(O)CC[C@H]2[C@@H]3C[C@H](C)C4=CC(=O)CC[C@]4(C)[C@H]3CC[C@@]21C | inactive
45 | O=C(O)/C=C/c1cnc[nH]1 | inactive
46 | CNS(=O)(=O)Cc1ccc2[nH]cc(CCN(C)C)c2c1 | inactive
47 | O=C1c2cccc(O)c2C(=O)c2c(O)cc(CO)cc21 | inactive
48 | CC(CN)CCCN (centres undefined) | inactive
49 | CC(C)(C)c1cc(CCC(=O)OCC(COC(=O)CCc2cc(C(C)(C)C)c(O)c(C(C)(C)C)c2)(COC(=O)CCc2cc(C(C)(C)C)c(O)c(C(C)(C)C)c2)COC(=O)CCc2cc(C(C)(C)C)c(O)c(C(C)(C)C)c2)cc(C(C)(C)C)c1O | inactive
50 | CC1CCc2cc(F)cc3c(=O)c(C(=O)O)cn1c23 (centres undefined) | inactive
51 | Cc1cccc(Oc2ccccc2)c1 | 13.5 µM (active)
52 | CCCCCCCCCC=O | inactive
53 | CC(C)CCCCCCOC(=O)c1ccc(C(=O)OCCCCCCC(C)C)c(C(=O)OCCCCCCC(C)C)c1 | inactive
54 | CC(C)CCCC(C)CCO (centres undefined) | inactive
55 | CCCC(C)C | inactive
56 | O=C=NC1CCC(CC2CCC(N=C=O)CC2)CC1 (centres undefined) | inactive
57 | CCCCC(CC)(CO)CO | inactive

Row | SMILES | Potency
58 | CC(=O)N(CC(=O)N(C)C)c1ccccc1 | inactive
59 | CCCCOC(=O)/C=C\C(=O)OCCCC | inactive
60 | O=c1c2ccccc2nnn1CCl | inactive
61 | CCC(C)N(C)C(=O)c1cc2ccccc2c(-c2ccccc2Cl)n1 (centres undefined) | inactive
62 | C1=Cc2ccccc2C1 | inactive
63 | CCOc1ccc(NC(=O)CC(C)=O)cc1 | inactive
64 | Oc1ccc(C(O)CNCCCCCCNCC(O)c2ccc(O)c(O)c2)cc1O (centres undefined) | inactive
65 | N#CCCNCCC#N | inactive
66 | O=C(c1ccccc1)c1ccc2n1CCC2C(=O)O (centres undefined) | inactive
67 | CN(c1nccc(=O)[nH]1)C1CCN(c2nc3ccccc3n2Cc2ccc(F)cc2)CC1 | 2.39 µM (active)
68 | CCCCCCCCN(C)C | inactive
69 | COC(Cc1ccccc1)OC | inactive
70 | CC(=O)OCCc1ccccc1 | inactive
71 | Cc1ccccc1N=Nc1ccc(N=Nc2c(O)ccc3ccccc23)c(C)c1 | inactive
72 | CC[C@@H]1C[C@H](N(Cc2cc(C(F)(F)F)cc(C(F)(F)F)c2)C(C)=O)c2cc(C(F)(F)F)ccc2N1C(=O)OC(C)C | inactive
73 | COc1ccc(C(C)=O)cc1 | inactive
74 | C=C(C)C(=O)OCCN(C)C | inactive

From PubChem BioAssay (Tox21)
